Values joined by “and” are separate entries in the source; they are usually repeats but may differ in a detail not shown here. Equal entries are not always repeated. Inconclusive results are not listed. Active and inactive are the calls of the source. The call rests on the fitted dose curve; in most records, active means well fitted curve in the direction sought with a large enough effect; inconclusive means small, poorly fitted or top-dose-only effect, or another doubt; inactive means no such curve, though single readings can be large; an effect the other way counts as inactive or inconclusive.

A short description of assay [1]: qHTS of pediatric cancer cell lines to identify multiple opportunities for drug repurposing: Primary screen for DAOY cells (AID 1347090). Further: series mostly up to about 46 µM; nearly all actives have a fitted effect of over 55% in size. The procedure, abridged:
(§1)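 Eight- or eleven-point concentration series, 48 h treatment at 37 degrees C in growth media; readout CellTiter-Glo luminescence. Potency and efficacy were taken from the concentration-response curves.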

Assay [2] can be described thus: qHTS of pediatric cancer cell lines to identify multiple opportunities for drug repurposing: Primary screen for NB-EBc1 cells (AID 1347095). Further: potency means the concentration at half of the fitted maximal effect. The method, boiled down:
(§2)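 Luminescence from CellTiter-Glo served as readout of metabolically active cells after 48 h compound exposure. Titrations: MIPE 11-point, from 0.78 nM; NPC 8-point, from 0.59 nM (final). Concentration-response curves came straight from the primary screen.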
A general note: In qHTS, concentration-response curves come from the screen itself.

The nature of assay [3]: qHTS of pediatric cancer cell lines to identify multiple opportunities for drug repurposing: Primary screen for U-2 OS cells (AID 1347096). Further: nearly all actives have a fitted effect of over 50% in size. The method, boiled down:
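Cells (500-1,000/well) in growth media were settled 5 h at 37 degrees C, then given compounds for 48 h. Viability was read as CellTiter-Glo luminescence. Primary runs used MIPE at 11 points (0.78 nM-46 µM) and NPC at 8 points (0.59 nM-46 µM); follow-ups used 11 points.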

Assay [4] in a line: qHTS of pediatric cancer cell lines to identify multiple opportunities for drug repurposing: Primary screen for NB1643 cells (AID 1347099). Further: nearly all actives have a fitted effect of over 50% in size. Further: potency means the concentration at half of the fitted maximal effect. The procedure, abridged:
as §2

Assay [5] is described as follows: qHTS of pediatric cancer cell lines to identify multiple opportunities for drug repurposing: Primary screen for SJ-GBM2 cells (AID 1347091). Further: potency means the concentration at half of the fitted maximal effect. The method, boiled down: as §1
Assay [6] is described as follows: qHTS of pediatric cancer cell lines to identify multiple opportunities for drug repurposing: Primary screen for A673 cells (AID 1347092). Further: nearly all actives have a fitted effect of over 45% in size. Further: potency means the concentration at half of the fitted maximal effect. The procedure, abridged: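 Cell viability of A673 measured by CellTiter-Glo ATP luminescence after 48 hours compound exposure. Dilution series spanned 0.78 nM to 46 µM (MIPE, 11-point) or 0.59 nM to 46 µM (NPC, 8-point); bortezomib 2.3 uM positive control.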

Assay [7] in a line: qHTS of pediatric cancer cell lines to identify multiple opportunities for drug repurposing: Primary screen for BT-37 cells (AID 1347094). Further: potency means the concentration at half of the fitted maximal effect. The procedure, abridged:
as §2

Assay [8] is described as follows: qHTS of pediatric cancer cell lines to identify multiple opportunities for drug repurposing: Primary screen for Saos-2 cells (AID 1347097). Further: nearly all actives have a fitted effect of over 40% in size. Further: potency means the concentration at half of the fitted maximal effect. The method, boiled down:
as §2

Assay [9] in a line: qHTS of pediatric cancer cell lines to identify multiple opportunities for drug repurposing: Primary screen for SK-N-MC cells (AID 1347093). Further: potency means the concentration at half of the fitted maximal effect. The procedure, abridged: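 Metabolically active cells were quantified by ATP-dependent luminescence (CellTiter-Glo, 15 min at room temperature) following 48 h treatment. Cells had been plated at 500-1,000 per well and settled for 5 h beforehand.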

Assay [10] can be described thus: qHTS of pediatric cancer cell lines to identify multiple opportunities for drug repurposing: Primary screen for SK-N-SH cells (AID 1347098). Further: nearly all actives have a fitted effect of over 65% in size. Further: potency means the concentration at half of the fitted maximal effect. The procedure, abridged: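 Cells (500-1,000/well) rested 5 h, then received compounds for 48 h; metabolically active cells were measured by CellTiter-Glo luminescence. Final concentrations spanned up to 46 µM (MIPE, 11-point) or 0.59 nM-46 µM (NPC, 8-point) in primary screens, 11-point in follow-ups.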

On to `Nc1nc2c(ncn2COC(CO)CO)c(=O)[nH]1`, for which the Potency result in assay [1], in assay [2], in [3] and in [4] was “inactive” each time.
`COc1ccc2[nH]cc(CCNC(C)=O)c2c1`: the Potency entry in [5], in assay [6], in [7], in assay [2], in [3] and in assay [8] was “inactive” in each case. The Potency entry in assay [4] was “inactive”.
In the case of `CC(C)(Oc1ccc(C2CC2(Cl)Cl)cc1)C(=O)O` (centres undefined), the Potency result in assay [1], in [9], in [3] and in assay [8] was “inactive” throughout.
Turning to `CN(C)CCCN1c2ccccc2CCc2ccc(Cl)cc21`, the Potency in assay [5] is 23.7 µM (active); in assay [6], 0.469 µM (active); in [7], 12.2 µM (active) and 24.6 µM (active).
On to `CN1CCN(CCCN2c3ccccc3Sc3ccc(Cl)cc32)CC1`, for which the values for the Potency in assay [6] and in assay [7] were 9.35 µM (active) and 9.68 µM (active), respectively. Further, the Potency entry in assay [2] and in [3] was “inactive” in each case.
Turning to `NC(=O)NO`, the Potency result in assay [3], in [10] and in assay [4] was “inactive” throughout.
`O=c1[nH]cc(F)c(=O)[nH]1`: the Potency result in [5] and in assay [3] was “inactive” in each case.
As to `O=C(Nc1ccc([N+](=O)[O-])cc1Cl)c1cc(Cl)ccc1O`, the Potency in assay [5] is 1.3 µM (active) and 743 nM (active); in assay [6], 4.69 µM (active); in assay [7], 1.69 µM (active) and 1.37 µM (active); in assay [2], 4.11 µM (active) and 743 nM (active); in [8], 2.31 µM (active) and 1.18 µM (active); in assay [4], 820 nM (active) and 590 nM (active).
With `Clc1ccc(C(c2ccccc2Cl)C(Cl)Cl)cc1` (centres undefined), the Potency entry in assay [5] and in [3] was “inactive” each time. Besides, the Potency was 23.5 µM (active) in assay [6]; 16.8 µM (active) and 18.7 µM (active) in assay [8].
Consider `CC(C)C(=O)Nc1ccc([N+](=O)[O-])c(C(F)(F)F)c1`, for which the Potency in assay [6] is 0.0118 µM (active). The Potency result in assay [2] and in assay [3] was “inactive” in each case.
With `C[C@](N)(Cc1ccc(O)c(O)c1)C(=O)O`, the Potency result in assay [5], in assay [9], in assay [7] and in [3] was “inactive” in each case.
Consider `CCC1(C)CC(=O)NC1=O` (centres undefined), for which the Potency entry in [5], in [6], in assay [7], in assay [2], in assay [3] and in [4] was “inactive” each time.
On to `COc1ccccc1N1CCN(CC(O)COc2cccc3ccccc23)CC1` (centres undefined), for which the Potency result in assay [5], in [6], in assay [7], in [3] and in assay [4] was “inactive” in each case.
In the case of `O=c1c(-c2ccc(O)cc2)coc2cc(O)cc(O)c12`, the Potency result in assay [5], in assay [3] and in assay [8] was “inactive” in each case.
Turning to `CC(C)(C)C(=O)Oc1ccc(S(=O)(=O)Nc2ccccc2C(=O)NCC(=O)O)cc1`, the Potency result in assay [5], in [6], in [7], in [2], in [3] and in [4] was “inactive” throughout.
As to `CCC1(c2ccccc2)C(=O)NCNC1=O`, the Potency entry in assay [5], in [7], in assay [3] and in assay [8] was “inactive” in each case.
`Cn1c(=O)c2[nH]cnc2n(C)c1=O`: the Potency result in [5], in [6], in assay [7] and in [3] was “inactive” in each case.
Consider `COc1cc2nc(N3CCN(C(=O)c4ccco4)CC3)nc(N)c2cc1OC`, for which the Potency result in assay [5] and in assay [2] was “inactive” in each case. Also, the Potency in assay [6] was 14.8 µM (active); in assay [7], 24.3 µM (active); in assay [10], 27.1 µM (active).
Take `CC12CC3CC(C)(C1)CC(N)(C3)C2`: the Potency result in assay [5], in assay [7], in assay [2], in assay [3] and in assay [8] was “inactive” each time.
As for `COc1ccc2c(c1)c(CC(=O)O)c(C)n2C(=O)c1ccc(Cl)cc1`, the Potency in [9] was 29.6 µM (active). The Potency result in [7], in assay [2] and in assay [3] was “inactive” each time.
In the case of `CC[N+](CC)(CC)CCOc1cccc(OCC[N+](CC)(CC)CC)c1OCC[N+](CC)(CC)CC`, the Potency result in assay [5], in assay [6], in assay [7], in [3] and in [4] was “inactive” each time.
In the case of `COc1ccccc1OCCNCC(O)COc1cccc2[nH]c3ccccc3c12` (centres undefined), the Potency entry in assay [5], in [6], in [3], in assay [8], in assay [10] and in assay [4] was “inactive” in each case.
Consider `COc1cc2c(c(OC)c1OC)-c1ccc(OC)c(=O)cc1[C@@H](NC(C)=O)CC2`, for which the Potency was 42.2 nM (active) and 1 nM (active) in [5]; 0.0067 µM (active) in [6]; 6.2 nM (active) and 172 nM (active) in assay [7]; 8.4 nM (active) in assay [4].
`CNCCCC12CCC(c3ccccc31)c1ccccc12`: the Potency in assay [6] was 21.1 µM (active) and 23.5 µM (active); in assay [9], 23.5 µM (active). For the same molecule, the Potency result in [2] is “inactive”.
On to `O=c1c(O)c(-c2ccc(O)c(O)c2)oc2cc(O)cc(O)c12`, for which the Potency entry in assay [5] and in [3] was “inactive” throughout. In addition, the Potency in assay [6] was 14.8 µM (active); in [10], 24.1 µM (active).
Regarding `Cc1cn([C@H]2C[C@H](N=[N+]=[N-])[C@@H](CO)O2)c(=O)[nH]c1=O`, the Potency entry in assay [5], in assay [7], in [3] and in assay [8] was “inactive” each time.
As for `Nc1ccn([C@H]2CC[C@@H](CO)O2)c(=O)n1`, the Potency result in [5], in [6], in assay [7], in [2], in assay [3] and in assay [10] was “inactive” throughout. For the same molecule, the Potency result in assay [4] was “inactive”.
Regarding `Fc1ccc([C@@H]2CCNC[C@H]2COc2ccc3c(c2)OCO3)cc1`, the Potency result in assay [7], in [2], in assay [3], in assay [10] and in assay [4] was “inactive” throughout.
Take `NC12CC3CC(CC(C3)C1)C2`: the Potency result in [5], in assay [7], in assay [2] and in assay [3] was “inactive” in each case.
With `O=C(c1ccc(F)cc1)C1CCN(CCn2c(=O)[nH]c3ccccc3c2=O)CC1`, the Potency entry in assay [5], in assay [6], in assay [7], in assay [3], in [8] and in [10] was “inactive” each time. In addition, the Potency result in [4] was “inactive”.
On to `OCCN(CCO)c1nc(N2CCCCC2)c2nc(N(CCO)CCO)nc(N3CCCCC3)c2n1`, for which the Potency result in [5], in assay [7], in [2], in assay [3] and in assay [4] was “inactive” throughout.
Take `CN(C)C(=O)C(CCN1CCC(O)(c2ccc(Cl)cc2)CC1)(c1ccccc1)c1ccccc1`: the Potency in assay [6] was 18.7 µM (active); in assay [7], 24.3 µM (active). In addition, the Potency entry in assay [3] and in assay [8] was “inactive” each time.

For the origin of these results see PubChem BioAssay (NCATS).
